Measured values: PubChem BioAssay AID1159580 (chemical genetic matrix, 2015)
Out of some 5,500 compounds screened, about 2,000 (36%) were called active. Another 18% or so got no clear call; they are omitted. Rule as the data show it: active = normalized growth mostly below about 0.91 (no sharp cut-off); inconclusive = no clear call, values can overlap the other calls; inactive = mostly above about 0.92. This is one part of the list.

Assay: chemical genetic growth profiling, strain panel (AID 1159580);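 also: tested at 20 µM; growth read once vehicle control cultures reached saturation at 30 °C; 1 = growth at the plate median or of vehicle wells; lower values mean less growth of the strain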
Details: growth OD

Measured: normalized growth

CCOC(=O)NC1=C(C2CC2)C(=O)C(NC(=O)OCC)=C(C2CC2)C1=O
inactive: S. cerevisiae deletion strains, locus YAL013W, strain DEP1, hits give low values 0.97 | S. cerevisiae deletion strains, locus YBR021W, strain FUR4, hits give low values 0.961 | S. cerevisiae deletion strains, locus YBR229C, strain ROT2, hits give low values 1 | S. cerevisiae deletion strains, locus YCL029C, strain bik1, hits give low values 0.993 | S. cerevisiae deletion strains, locus YDL035C, strain GPR1, hits give low values 1 | S. cerevisiae deletion strains, locus YDL074C, strain BRE1, hits give low values 1.04 | S. cerevisiae deletion strains, locus YDL101C, strain DUN1, hits give low values 1 | S. cerevisiae deletion strains, locus YDL134C, strain PPH21, hits give low values 1 | S. cerevisiae deletion strains, locus YDL185W, strain tfp1, hits give low values 0.98 | S. cerevisiae deletion strains, locus YDL192W, strain arf1, hits give low values 0.991 | S. cerevisiae deletion strains, locus YDR101C, strain arx1, hits give low values 0.993 | S. cerevisiae deletion strains, locus YDR150W, strain NUM1, hits give low values 0.99 | S. cerevisiae deletion strains, locus YDR162C, strain NBP2, hits give low values 1.01 | S. cerevisiae deletion strains, locus YDR318W, strain mcm21, hits give low values 0.99 | S. cerevisiae deletion strains, locus YDR388W, hits give low values 0.995 | S. cerevisiae deletion strains, locus YDR502C, strain sam2, hits give low values 0.996 | S. cerevisiae deletion strains, locus YEL061C, strain CIN8, hits give low values 0.995 | S. cerevisiae deletion strains, locus YER110C, hits give low values 0.98 | S. cerevisiae deletion strains, locus YER155C, strain BEM2, hits give low values 0.994 | S. cerevisiae deletion strains, locus YER167W, strain BCK2, hits give low values 0.98 | S. cerevisiae deletion strains, locus YGL078C, strain dbp3, hits give low values 0.983 | S. cerevisiae deletion strains, locus YGL086W, strain mad1, hits give low values 0.982 | S. cerevisiae deletion strains, locus YGL248W, strain PDE1, hits give low values 1 | S. cerevisiae deletion strains, locus YGR078C, strain PAC10, hits give low values 1.01 | S. cerevisiae deletion strains, locus YGR135W, strain pre9, hits give low values 1 | S. cerevisiae deletion strains, locus YGR229C, strain SMI1, hits give low values 1.04 | S. cerevisiae deletion strains, locus YGR252W, strain gcn5, hits give low values 1.02 | S. cerevisiae deletion strains, locus YHR030C, strain SLT2, hits give low values 0.986 | S. cerevisiae deletion strains, locus YHR079C, strain IRE1 (second series), hits give low values 0.99 | S. cerevisiae deletion strains, locus YHR094C, strain hxt1, hits give low values 0.976 | S. cerevisiae deletion strains, locus YHR129C, strain ARP1, hits give low values 0.999 | S. cerevisiae deletion strains, locus YHR200W, strain rpn10, hits give low values 0.992 | S. cerevisiae deletion strains, locus YIL066C, strain RNR3, hits give low values 1 | S. cerevisiae deletion strains, locus YIL073C, strain SPO22, hits give low values 0.9 | S. cerevisiae deletion strains, locus YIL125W, strain kgd1, hits give low values 0.988 | S. cerevisiae deletion strains, locus YIR030C, strain dcg1, hits give low values 0.995 | S. cerevisiae deletion strains, locus YJL095W, strain BCK1, hits give low values 1.05 | S. cerevisiae deletion strains, locus YJL134W, strain LCB3, hits give low values 0.993 | S. cerevisiae deletion strains, locus YJL168C, strain set2, hits give low values 0.993 | S. cerevisiae deletion strains, locus YJL187C, strain SWE1 (second series), hits give low values 0.988 | S. cerevisiae deletion strains, locus YJR043C, strain POL32, hits give low values 0.997 | S. cerevisiae deletion strains, locus YJR075W, strain HOC1, hits give low values 0.999 | S. cerevisiae deletion strains, locus YKL009W, strain mrt4, hits give low values 0.973 | S. cerevisiae deletion strains, locus YKL068W, hits give low values 0.98 | S. cerevisiae deletion strains, locus YKL085W, strain MDH1 (second series), hits give low values 0.984 | S. cerevisiae deletion strains, locus YKL085W, strain MDH1, hits give low values 0.984 | S. cerevisiae deletion strains, locus YKL190W, strain CNB1, hits give low values 0.994 | S. cerevisiae deletion strains, locus YKR001C, strain vps1, hits give low values 0.989 | S. cerevisiae deletion strains, locus YLR039C, strain RIC1, hits give low values 0.96 | S. cerevisiae deletion strains, locus YLR058C, strain SHM2, hits give low values 0.984 | S. cerevisiae deletion strains, locus YLR102C, strain apc9, hits give low values 0.992 | S. cerevisiae deletion strains, locus YLR262C, strain YPT6, hits give low values 1.01 | S. cerevisiae deletion strains, locus YLR268W, strain sec22, hits give low values 1.01 | S. cerevisiae deletion strains, locus YLR330W, strain CHS5, hits give low values 0.989 | S. cerevisiae deletion strains, locus YLR342W, strain FKS1 (second series), hits give low values 0.976 | S. cerevisiae deletion strains, locus YLR371W, strain rom2, hits give low values 0.976 | S. cerevisiae deletion strains, locus YLR418C, strain cdc73, hits give low values 1.03 | S. cerevisiae deletion strains, locus YML016C, strain PPZ1, hits give low values 0.99 | S. cerevisiae deletion strains, locus YML032C, strain rad52, hits give low values 0.985 | S. cerevisiae deletion strains, locus YML124C, strain tub3, hits give low values 0.988 | S. cerevisiae deletion strains, locus YMR078C, strain ctf18, hits give low values 0.993 | S. cerevisiae deletion strains, locus YMR223W, strain ubp8, hits give low values 0.979 | S. cerevisiae deletion strains, locus YMR263W, strain SAP30, hits give low values 1.01 | S. cerevisiae deletion strains, locus YMR307W, strain GAS1, hits give low values 0.999 | S. cerevisiae deletion strains, locus YNL067W, strain RPL9B, hits give low values 1.03 | S. cerevisiae deletion strains, locus YNL128W, strain TEP1, hits give low values 1.01 | S. cerevisiae deletion strains, locus YNL153C, strain GIM3, hits give low values 1.01 | S. cerevisiae deletion strains, locus YNL233W, strain BNI4, hits give low values 1.01 | S. cerevisiae deletion strains, locus YNL250W, strain rad50, hits give low values 0.981 | S. cerevisiae deletion strains, locus YNL271C, strain bni1, hits give low values 0.984 | S. cerevisiae deletion strains, locus YNL298W, strain CLA4, hits give low values 0.985 | S. cerevisiae deletion strains, locus YNL307C, strain MCK1, hits give low values 0.985 | S. cerevisiae deletion strains, locus YNL322C, strain KRE1, hits give low values 0.998 | S. cerevisiae deletion strains, locus YNR052C, strain pop2, hits give low values 0.98 | S. cerevisiae deletion strains, locus YOL006C, strain TOP1, hits give low values 1.1 | S. cerevisiae deletion strains, locus YOL012C, strain htz1 1.15 | S. cerevisiae deletion strains, locus YOL147C, strain pex11, hits give low values 0.986 | S. cerevisiae deletion strains, locus YOR061W, strain CKA2, hits give low values 1 | S. cerevisiae deletion strains, locus YOR069W, strain VPS5, hits give low values 0.995 | S. cerevisiae deletion strains, locus YOR136W, strain idh2, hits give low values 0.983 | S. cerevisiae deletion strains, locus YOR144C, strain elg1, hits give low values 1 | S. cerevisiae deletion strains, locus YOR184W, strain ser1, hits give low values 0.974 | S. cerevisiae deletion strains, locus YOR316C, strain cot1, hits give low values 0.985 | S. cerevisiae deletion strains, locus YPL055C, strain LGE1, hits give low values 1.04 | S. cerevisiae deletion strains, locus YPL241C, strain CIN2, hits give low values 0.999 | S. cerevisiae deletion strains, locus YPR119W, strain clb2, hits give low values 0.988 | S. cerevisiae deletion strains, locus YPR141C, strain kar3, hits give low values 0.984 | S. cerevisiae deletion strains, locus YPR163C, strain tif3, hits give low values 0.988 | S. cerevisiae deletion strains, locus YPR167C, strain met16, hits give low values 1 | S. cerevisiae deletion strains, strain wtn01, hits give low values 0.995 | S. cerevisiae strains, strain wild type, hits give low values 0.995
